# Test results from PubChem BioAssay (NCI).
# About 83,000 compounds went through this panel and 20% of them were active in at least one assay; those are over-represented in the sample as a whole.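 Interpretation: 100, growth as untreated; towards 0, rising growth inhibition; 0, no net growth; 0 to -100, cell death. Compounds scoring below 10 were considered active.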 Unmarked numbers belong to inactive results. Calls of active or inactive are those of the source.
# Experiments:
# Experiment in all cases: NCI-60 one-dose screen, 48 h (100 = growth as untreated, 0 = no growth, -100 = all killed)
# [1] = system: NCI-H23 lung; conditions: 10 µM unless noted
# [2] = system: NCI-H226 lung; conditions: 10 µM unless noted
# [3] = system: DU-145 prostate; conditions: 10 µM unless noted
# [4] = system: MDA-MB-231 breast; conditions: 10 µM unless noted
# [5] = system: SF-268 CNS; conditions: 10 µM unless noted
# [6] = system: M14 melanoma; conditions: 10 µM unless noted
# [7] = system: HCT-15 colon; conditions: 10 µM
# [8] = system: SNB-75 CNS; conditions: 10 µM unless noted
# [9] = system: U251 CNS; conditions: 10 µM unless noted
# [10] = system: PC-3 prostate; conditions: 10 µM unless noted
# [11] = system: UACC-62 melanoma; conditions: 10 µM unless noted
# [12] = system: OVCAR-8 ovarian; conditions: 10 µM unless noted
# [13] = system: OVCAR-5 ovarian; conditions: 10 µM unless noted
# [14] = system: SK-OV-3 ovarian; conditions: 10 µM unless noted
# [15] = system: OVCAR-3 ovarian; conditions: 10 µM unless noted
# [16] = system: NCI/ADR-RES ovarian; conditions: 10 µM unless noted
# [17] = system: MDA-MB-435 melanoma; conditions: 10 µM unless noted
# [18] = system: MCF7 breast; conditions: 10 µM unless noted
# [19] = system: HCT-116 colon; conditions: 10 µM unless noted
# [20] = system: KM12 colon; conditions: 10 µM unless noted
Structure (SMILES),growth [1] [%],growth [2] [%],growth [3] [%],growth [4] [%],growth [5] [%],growth [6] [%],growth [7] [%],growth [8],growth [9] [%],growth [10],growth [11] [%],growth [12] [%],growth [13] [%],growth [14] [%],growth [15],growth [16] [%],growth [17],growth [18],growth [19] [%],growth [20] [%]
COc1ccc(/C=C(/C(=O)N2CCCC2)c2cc(OC)c(OC)c(OC)c2)cc1N,41.7,75.9,24.6,62,47.5,11.7,29.2,-12.2% (active),31,14.5%,41.5,41.8,54.5,28.7,0.49% (active),68.2,-39.8% (active),14.2%,23.5,14.8
CNC(=O)Oc1ccccc1,107,102,113,110,107,99.3,102,80.7%,108,106%,102,110,101,108,108%,102,,87%,106,100
CC1(C)N=C(N)N=C(N)N1c1ccc(CNC(=O)Nc2ccc(S(=O)(=O)F)c(Cl)c2)c(Cl)c1,31.1,83.8,31.7,60.8,26.5,29.4,47.5,69.2%,11.3,4.03% (active),23.9,25.4,26.4,42.9,48.9%,103,13.5%,1.42% (active),10.1,21.2
